Test results reported in PubChem BioAssay AID1159580 (chemical genetic matrix, 2015).
Out of some 5,500 compounds screened, about 2,000 (36%) were called active. Another 18% or so got no clear call; they are omitted. No stated cut-off is given here; in the data, active means normalized growth mostly below about 0.91 (no sharp cut-off); inconclusive means no clear call, values can overlap the other calls; inactive means mostly above about 0.92. The list shows a part of the results.

Experiment: chemical genetic growth profiling, strain panel (AID 1159580);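 further: tested at 20 µM; growth read once vehicle control cultures reached saturation at 30 °C; 1 = growth at the plate median or of vehicle wells; lower values mean less growth of the strain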
Conditions: growth OD

Measured: normalized growth

NC(=O)c1ncn([C@@H]2O[C@H](CO)[C@@H](O)[C@H]2O)c1O
inactive: S. cerevisiae deletion strains, locus YAL013W, strain DEP1, hits give low values 1 | S. cerevisiae deletion strains, locus YBR021W, strain FUR4, hits give low values 1.02 | S. cerevisiae deletion strains, locus YBR229C, strain ROT2, hits give low values 1.01 | S. cerevisiae deletion strains, locus YCL029C, strain bik1, hits give low values 1.01 | S. cerevisiae deletion strains, locus YDL035C, strain GPR1, hits give low values 1.02 | S. cerevisiae deletion strains, locus YDL074C, strain BRE1, hits give low values 0.978 | S. cerevisiae deletion strains, locus YDL101C, strain DUN1, hits give low values 1 | S. cerevisiae deletion strains, locus YDL134C, strain PPH21, hits give low values 1 | S. cerevisiae deletion strains, locus YDL185W, strain tfp1, hits give low values 1.01 | S. cerevisiae deletion strains, locus YDL192W, strain arf1, hits give low values 1.01 | S. cerevisiae deletion strains, locus YDR101C, strain arx1, hits give low values 1.01 | S. cerevisiae deletion strains, locus YDR150W, strain NUM1, hits give low values 0.997 | S. cerevisiae deletion strains, locus YDR162C, strain NBP2, hits give low values 0.983 | S. cerevisiae deletion strains, locus YDR318W, strain mcm21, hits give low values 1.03 | S. cerevisiae deletion strains, locus YDR388W, hits give low values 1 | S. cerevisiae deletion strains, locus YDR502C, strain sam2, hits give low values 0.999 | S. cerevisiae deletion strains, locus YEL061C, strain CIN8, hits give low values 1 | S. cerevisiae deletion strains, locus YER110C, hits give low values 1.01 | S. cerevisiae deletion strains, locus YER155C, strain BEM2, hits give low values 1 | S. cerevisiae deletion strains, locus YER167W, strain BCK2, hits give low values 1.03 | S. cerevisiae deletion strains, locus YGL078C, strain dbp3, hits give low values 0.984 | S. cerevisiae deletion strains, locus YGL086W, strain mad1, hits give low values 1.02 | S. cerevisiae deletion strains, locus YGL248W, strain PDE1, hits give low values 1.01 | S. cerevisiae deletion strains, locus YGR078C, strain PAC10, hits give low values 1 | S. cerevisiae deletion strains, locus YGR135W, strain pre9, hits give low values 0.988 | S. cerevisiae deletion strains, locus YGR229C, strain SMI1, hits give low values 0.981 | S. cerevisiae deletion strains, locus YGR252W, strain gcn5, hits give low values 1.01 | S. cerevisiae deletion strains, locus YHR030C, strain SLT2, hits give low values 1.01 | S. cerevisiae deletion strains, locus YHR079C, strain IRE1 (second series), hits give low values 1.02 | S. cerevisiae deletion strains, locus YHR094C, strain hxt1, hits give low values 1.01 | S. cerevisiae deletion strains, locus YHR129C, strain ARP1, hits give low values 1.01 | S. cerevisiae deletion strains, locus YHR200W, strain rpn10, hits give low values 1.01 | S. cerevisiae deletion strains, locus YIL066C, strain RNR3, hits give low values 1.01 | S. cerevisiae deletion strains, locus YIL073C, strain SPO22, hits give low values 1.07 | S. cerevisiae deletion strains, locus YIL125W, strain kgd1, hits give low values 1 | S. cerevisiae deletion strains, locus YIR030C, strain dcg1, hits give low values 1.02 | S. cerevisiae deletion strains, locus YJL095W, strain BCK1, hits give low values 0.994 | S. cerevisiae deletion strains, locus YJL134W, strain LCB3, hits give low values 1.01 | S. cerevisiae deletion strains, locus YJL168C, strain set2, hits give low values 1.01 | S. cerevisiae deletion strains, locus YJL187C, strain SWE1 (second series), hits give low values 0.998 | S. cerevisiae deletion strains, locus YJR043C, strain POL32, hits give low values 1.04 | S. cerevisiae deletion strains, locus YJR075W, strain HOC1, hits give low values 0.974 | S. cerevisiae deletion strains, locus YKL009W, strain mrt4, hits give low values 0.996 | S. cerevisiae deletion strains, locus YKL068W, hits give low values 0.995 | S. cerevisiae deletion strains, locus YKL085W, strain MDH1 (second series), hits give low values 1 | S. cerevisiae deletion strains, locus YKL085W, strain MDH1, hits give low values 1 | S. cerevisiae deletion strains, locus YKL190W, strain CNB1, hits give low values 1.01 | S. cerevisiae deletion strains, locus YKR001C, strain vps1, hits give low values 1.02 | S. cerevisiae deletion strains, locus YLR039C, strain RIC1, hits give low values 1.04 | S. cerevisiae deletion strains, locus YLR058C, strain SHM2, hits give low values 1.01 | S. cerevisiae deletion strains, locus YLR102C, strain apc9, hits give low values 1.02 | S. cerevisiae deletion strains, locus YLR262C, strain YPT6, hits give low values 0.988 | S. cerevisiae deletion strains, locus YLR268W, strain sec22, hits give low values 0.988 | S. cerevisiae deletion strains, locus YLR330W, strain CHS5, hits give low values 1 | S. cerevisiae deletion strains, locus YLR342W, strain FKS1 (second series), hits give low values 1.07 | S. cerevisiae deletion strains, locus YLR371W, strain rom2, hits give low values 1.02 | S. cerevisiae deletion strains, locus YLR418C, strain cdc73, hits give low values 0.979 | S. cerevisiae deletion strains, locus YML016C, strain PPZ1, hits give low values 1 | S. cerevisiae deletion strains, locus YML032C, strain rad52, hits give low values 1.03 | S. cerevisiae deletion strains, locus YML124C, strain tub3, hits give low values 1.01 | S. cerevisiae deletion strains, locus YMR078C, strain ctf18, hits give low values 1.02 | S. cerevisiae deletion strains, locus YMR223W, strain ubp8, hits give low values 1.03 | S. cerevisiae deletion strains, locus YMR263W, strain SAP30, hits give low values 0.991 | S. cerevisiae deletion strains, locus YMR307W, strain GAS1, hits give low values 1.05 | S. cerevisiae deletion strains, locus YNL067W, strain RPL9B, hits give low values 0.988 | S. cerevisiae deletion strains, locus YNL128W, strain TEP1, hits give low values 0.977 | S. cerevisiae deletion strains, locus YNL153C, strain GIM3, hits give low values 0.995 | S. cerevisiae deletion strains, locus YNL233W, strain BNI4, hits give low values 0.99 | S. cerevisiae deletion strains, locus YNL250W, strain rad50, hits give low values 1.01 | S. cerevisiae deletion strains, locus YNL271C, strain bni1, hits give low values 1.01 | S. cerevisiae deletion strains, locus YNL298W, strain CLA4, hits give low values 1.02 | S. cerevisiae deletion strains, locus YNL307C, strain MCK1, hits give low values 1.05 | S. cerevisiae deletion strains, locus YNL322C, strain KRE1, hits give low values 1.01 | S. cerevisiae deletion strains, locus YNR052C, strain pop2, hits give low values 1.02 | S. cerevisiae deletion strains, locus YOL006C, strain TOP1, hits give low values 1.06 | S. cerevisiae deletion strains, locus YOL012C, strain htz1 0.852 | S. cerevisiae deletion strains, locus YOL147C, strain pex11, hits give low values 0.999 | S. cerevisiae deletion strains, locus YOR061W, strain CKA2, hits give low values 1 | S. cerevisiae deletion strains, locus YOR069W, strain VPS5, hits give low values 1.01 | S. cerevisiae deletion strains, locus YOR136W, strain idh2, hits give low values 1.02 | S. cerevisiae deletion strains, locus YOR144C, strain elg1, hits give low values 1 | S. cerevisiae deletion strains, locus YOR184W, strain ser1, hits give low values 1.06 | S. cerevisiae deletion strains, locus YOR316C, strain cot1, hits give low values 1.01 | S. cerevisiae deletion strains, locus YPL055C, strain LGE1, hits give low values 0.946 | S. cerevisiae deletion strains, locus YPL241C, strain CIN2, hits give low values 1 | S. cerevisiae deletion strains, locus YPR119W, strain clb2, hits give low values 1.01 | S. cerevisiae deletion strains, locus YPR141C, strain kar3, hits give low values 1.01 | S. cerevisiae deletion strains, locus YPR163C, strain tif3, hits give low values 1.01 | S. cerevisiae deletion strains, locus YPR167C, strain met16, hits give low values 1.01 | S. cerevisiae deletion strains, strain wtn01, hits give low values 0.997 | S. cerevisiae strains, strain wild type, hits give low values 1.02
